Reference: PubChem BioAssay (NCATS)
Results filed as inconclusive are left out. A number with no mark means an inactive call. Activity calls are given as the source filed them. Calls come from the whole dose curve; as a rule, active = well fitted curve in the direction sought with a large enough effect; inconclusive = small, poorly fitted or top-dose-only effect, or another doubt; inactive = no such curve, though single readings can be large; an effect the other way counts as inactive or inconclusive.

Molecular target: Ubiquitin carboxyl-terminal hydrolase 1 (Homo sapiens) (UniProt O94782)
Assay: Inhibitors of USP1/UAF1: Pilot qHTS (AID 504865); note: nearly all actives have a fitted effect of over 35% in size; note: potency is the fitted concentration of half-maximal effect;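 for activity change, negative = inhibition: rhodamine fluorescence freed from ubiquitin-rhodamine substrate followed over time; top concentration of the series differs between compounds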
Conditions: purified USP1/UAF1, Ub-rhodamine cleavage fluorescence; series mostly up to 114 µM; activity change, negative = inhibition: at the top concentration
How it was run: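 In 50mM HEPES pH 7.8 containing 0.5mM EDTA, 1mM TCEP, 0.1 mg/ml BSA and 0.01% Tween-20, 1nM USP1/UAF1 is exposed to compound for 15 min, then Ub-Rho (150nM final) is added and fluorescence is read over time.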
% is set by controls: 0 for no effect and ±100 for the full control effect.

Sequence of Ubiquitin carboxyl-terminal hydrolase 1 (Homo sapiens) (O94782 whole entry, looked up): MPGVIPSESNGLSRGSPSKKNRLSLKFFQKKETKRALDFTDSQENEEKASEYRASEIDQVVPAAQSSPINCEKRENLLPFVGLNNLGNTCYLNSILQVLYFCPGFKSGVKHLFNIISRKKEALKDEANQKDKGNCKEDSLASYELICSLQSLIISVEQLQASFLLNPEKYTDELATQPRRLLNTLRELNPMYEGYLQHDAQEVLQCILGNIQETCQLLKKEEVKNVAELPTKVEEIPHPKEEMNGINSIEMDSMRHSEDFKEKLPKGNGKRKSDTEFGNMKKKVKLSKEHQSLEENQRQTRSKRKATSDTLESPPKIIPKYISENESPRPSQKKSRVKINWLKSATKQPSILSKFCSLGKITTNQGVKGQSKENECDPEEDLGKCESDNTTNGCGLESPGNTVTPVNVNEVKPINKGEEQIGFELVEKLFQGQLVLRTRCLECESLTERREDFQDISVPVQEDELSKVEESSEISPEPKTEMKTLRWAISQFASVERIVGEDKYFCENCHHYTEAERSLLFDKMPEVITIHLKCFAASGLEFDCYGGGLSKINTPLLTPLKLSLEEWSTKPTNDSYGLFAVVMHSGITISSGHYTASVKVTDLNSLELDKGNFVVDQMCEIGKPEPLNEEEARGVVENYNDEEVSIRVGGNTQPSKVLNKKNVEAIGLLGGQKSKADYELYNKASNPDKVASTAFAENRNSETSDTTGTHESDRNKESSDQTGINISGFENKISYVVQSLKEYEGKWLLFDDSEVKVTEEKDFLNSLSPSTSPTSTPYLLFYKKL

SMILES	activity change, negative = inhibition	Potency
C[C@]12CCC(=O)C=C1CC[C@@H]1[C@H]2[C@@H](O)C[C@@]2(C)[C@H]1CC[C@]2(O)C(=O)CO	-7.13%	–
O=c1c(O)c(-c2ccc(O)cc2O)oc2cc(O)cc(O)c12	–	50.1 µM (active)
Oc1ccc(OCc2ccccc2)cc1	-7.62% [at 54.9 µM]	–
CC[C@]1(O)C[C@H]2CN(CCc3c([nH]c4ccccc34)[C@@](C(=O)OC)(c3cc4c(cc3OC)N(C=O)[C@H]3[C@@](O)(C(=O)OC)[C@H](OC(C)=O)[C@]5(CC)C=CCN6CC[C@]43[C@@H]65)C2)C1	-10.2%	–
CCC[C@@H]1C[C@@H](C(=O)N[C@@H]([C@H]2O[C@H](SC)[C@H](O)[C@@H](O)[C@H]2O)[C@@H](C)O)N(C)C1	2.76%	–
Cc1ncc([N+](=O)[O-])n1CC(C)O (centres undefined)	-5.97%	–
CCOC(=O)c1c(C)n(C)c2ccc(O)cc12	-6.86%	–
COc1ccc(C2(C#N)CCC(C(=O)O)CC2)cc1OC1CCCC1 (centres undefined)	-5.53%	–
CCN(CCO)CCCC(C)Nc1ccnc2cc(Cl)ccc12 (centres undefined)	–	inactive
S=c1nc[nH]c2nc[nH]c12	-8.81%	–
O=C(NCC1CCCCN1)c1cc(OCC(F)(F)F)ccc1OCC(F)(F)F (centres undefined)	-1.3%	–
Cc1nc(Nc2ncc(C(=O)Nc3c(C)cccc3Cl)s2)cc(N2CCN(CCO)CC2)n1	-11.9%	–
N=C(N)c1ccc2cc(OC(=O)c3ccc(N=C(N)N)cc3)ccc2c1	-12.9%	–
CCCOc1ccc2nc(NC(=O)OC)[nH]c2c1	-2.58%	–
CN(C)C(=O)COC(=O)Cc1ccc(OC(=O)c2ccc(N=C(N)N)cc2)cc1	-6.71%	–
N=C(N=C(N)N)N1CCOCC1	6.17% [at 54.9 µM]	–
CN1C(C(=O)Nc2ccccn2)=C(O)c2sccc2S1(=O)=O	-3.27% [at 54.9 µM]	–
O=c1ccc2ccc(O)c(O)c2o1	4.41%	–

Test system: not listed separately
Assay: qHTS for Inhibitors of ATXN expression: Validation of Cytotoxic Assay (AID 588349)
Conditions: cytotoxicity counter-screen for ATXN expression inhibitors, cell viability; series mostly up to 57.1 µM; activity change, negative = cytotoxicity: at the top concentration
How it was run: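 Cytotoxicity counter-screen: HEK293 cells exposed to compound titrations, 72 hr, 37 degrees C. Read-out is intracellular ATP (CellTiter Glo luminescence) as a viability measure.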

SMILES	activity change, negative = cytotoxicity
O=C1c2c(O)cc(O)cc2OC(c2ccc(O)c(O)c2)C1O (centres undefined)	1.3%
O=c1c(O)c(-c2ccc(O)cc2O)oc2cc(O)cc(O)c12	-24.8%
O=c1ccc2ccc(O)c(O)c2o1	-19.7%

Test system: not listed separately
Assay: qHTS for Inhibitors of ATXN expression: Validation (AID 588378); note: nearly all actives have a fitted effect of over 75% in size
Conditions: cell-based ATXN2 expression reporter assay, luminescence; series mostly up to 57.1 µM; activity change, negative = inhibition: at the top concentration
How it was run: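 Compounds were pinned onto attached HEK293 cells carrying an ATXN2-firefly luciferase construct and incubated 24 hrs at 37 degrees C. Each well then received a fluorescent viability reagent followed by luciferase substrate for end-point luminescence.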

SMILES	activity change, negative = inhibition
O=C1c2c(O)cc(O)cc2OC(c2ccc(O)c(O)c2)C1O (centres undefined)	5.84%
O=c1c(O)c(-c2ccc(O)cc2O)oc2cc(O)cc(O)c12	-16.3%
O=c1ccc2ccc(O)c(O)c2o1	-25.3%
